Data from PubChem BioAssay AID1159580 (chemical genetic matrix, 2015).
Among all 5,500 compounds or so, about 2,000 (36%) were called active. Another 18% or so got no clear call; they are omitted. Cut-off read from the data, not from the text of the source: active = normalized growth mostly below about 0.91 (no sharp cut-off); inconclusive = no clear call, values can overlap the other calls; inactive = mostly above about 0.92. The list shows a part of the results.

Assay: chemical genetic growth profiling, strain panel (AID 1159580);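 note: tested at 20 µM; growth read once vehicle control cultures reached saturation at 30 °C; 1 = growth at the plate median or of vehicle wells; lower values mean less growth of the strain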
Settings: growth OD

Measured: normalized growth

CCN(CC)C(C)CN1c2ccccc2Sc2ccccc21 (configuration not stated)
inactive: S. cerevisiae deletion strains, locus YJR075W, strain HOC1, stronger effect = lower value 0.937 | S. cerevisiae deletion strains, locus YKL009W, strain mrt4, stronger effect = lower value 0.888 | S. cerevisiae deletion strains, locus YKL068W, stronger effect = lower value 0.965 | S. cerevisiae deletion strains, locus YKL085W, strain MDH1 (second series), stronger effect = lower value 0.972 | S. cerevisiae deletion strains, locus YKL085W, strain MDH1, stronger effect = lower value 0.972 | S. cerevisiae deletion strains, locus YKL160W, strain elf1, stronger effect = lower value 0.907 | S. cerevisiae deletion strains, locus YKL190W, strain CNB1, stronger effect = lower value 0.985 | S. cerevisiae deletion strains, locus YKR001C, strain vps1, stronger effect = lower value 1.02 | S. cerevisiae deletion strains, locus YKR026C, strain gcn3, stronger effect = lower value 1.01 | S. cerevisiae deletion strains, locus YKR091W, strain srl3, stronger effect = lower value 0.986 | S. cerevisiae deletion strains, locus YLL001W, strain dnm1, stronger effect = lower value 0.911 | S. cerevisiae deletion strains, locus YLL026W, stronger effect = lower value 0.962 | S. cerevisiae deletion strains, locus YLL041C, strain sdh2, stronger effect = lower value 0.981 | S. cerevisiae deletion strains, locus YLR027C, strain aat2, stronger effect = lower value 0.961 | S. cerevisiae deletion strains, locus YLR039C, strain RIC1, stronger effect = lower value 1.1 | S. cerevisiae deletion strains, locus YLR058C, strain SHM2, stronger effect = lower value 0.963 | S. cerevisiae deletion strains, locus YLR102C, strain apc9, stronger effect = lower value 0.965 | S. cerevisiae deletion strains, locus YLR113W, strain HOG1, stronger effect = lower value 1.08 | S. cerevisiae deletion strains, locus YLR221C, strain rsa3, stronger effect = lower value 0.949 | S. cerevisiae deletion strains, locus YLR258W, strain gsy2, stronger effect = lower value 0.922 | S. cerevisiae deletion strains, locus YLR262C, strain YPT6 (second series), stronger effect = lower value 1.05 | S. cerevisiae deletion strains, locus YLR262C, strain YPT6, stronger effect = lower value 1.17 | S. cerevisiae deletion strains, locus YLR268W, strain sec22, stronger effect = lower value 0.924 | S. cerevisiae deletion strains, locus YLR330W, strain CHS5, stronger effect = lower value 0.975 | S. cerevisiae deletion strains, locus YLR342W, strain FKS1 (second series), stronger effect = lower value 0.895 | S. cerevisiae deletion strains, locus YLR357W, strain rsc2, stronger effect = lower value 1.01 | S. cerevisiae deletion strains, locus YLR370C, strain arc18, stronger effect = lower value 0.952 | S. cerevisiae deletion strains, locus YLR371W, strain rom2, stronger effect = lower value 0.955 | S. cerevisiae deletion strains, locus YLR384C, strain iki3, stronger effect = lower value 1 | S. cerevisiae deletion strains, locus YLR418C, strain cdc73, stronger effect = lower value 0.844 | S. cerevisiae deletion strains, locus YML016C, strain PPZ1, stronger effect = lower value 0.985 | S. cerevisiae deletion strains, locus YML032C, strain rad52, stronger effect = lower value 0.951 | S. cerevisiae deletion strains, locus YML120C, strain ndi1, stronger effect = lower value 1 | S. cerevisiae deletion strains, locus YML124C, strain tub3, stronger effect = lower value 0.964 | S. cerevisiae deletion strains, locus YMR058W, strain fet3, stronger effect = lower value 0.933 | S. cerevisiae deletion strains, locus YMR078C, strain ctf18, stronger effect = lower value 0.959 | S. cerevisiae deletion strains, locus YMR125W, strain sto1, stronger effect = lower value 1 | S. cerevisiae deletion strains, locus YMR129W, stronger effect = lower value 0.995 | S. cerevisiae deletion strains, locus YMR205C, strain PFK2, stronger effect = lower value 0.912 | S. cerevisiae deletion strains, locus YMR223W, strain ubp8, stronger effect = lower value 0.944 | S. cerevisiae deletion strains, locus YMR231W, strain pep5, stronger effect = lower value 1.01 | S. cerevisiae deletion strains, locus YMR263W, strain SAP30, stronger effect = lower value 0.952 | S. cerevisiae deletion strains, locus YMR307W, strain GAS1, stronger effect = lower value 0.902 | S. cerevisiae deletion strains, locus YNL067W, strain RPL9B, stronger effect = lower value 0.91 | S. cerevisiae deletion strains, locus YNL071W, strain lat1, stronger effect = lower value 0.99 | S. cerevisiae deletion strains, locus YNL128W, strain TEP1, stronger effect = lower value 0.987 | S. cerevisiae deletion strains, locus YNL153C, strain GIM3, stronger effect = lower value 0.963 | S. cerevisiae deletion strains, locus YNL183C, strain NPR1, stronger effect = lower value 0.961 | S. cerevisiae deletion strains, locus YNL233W, strain BNI4, stronger effect = lower value 0.948 | S. cerevisiae deletion strains, locus YNL248C, strain rpa49, stronger effect = lower value 0.954 | S. cerevisiae deletion strains, locus YNL250W, strain rad50, stronger effect = lower value 0.98 | S. cerevisiae deletion strains, locus YNL271C, strain bni1, stronger effect = lower value 0.971 | S. cerevisiae deletion strains, locus YNL298W, strain CLA4, stronger effect = lower value 0.959 | S. cerevisiae deletion strains, locus YNL322C, strain KRE1 (second series), stronger effect = lower value 0.96 | S. cerevisiae deletion strains, locus YNL322C, strain KRE1, stronger effect = lower value 0.986 | S. cerevisiae deletion strains, locus YNR049C, strain mso1, stronger effect = lower value 0.985 | S. cerevisiae deletion strains, locus YNR052C, strain pop2, stronger effect = lower value 0.967 | S. cerevisiae deletion strains, locus YOL012C, strain htz1 1 | S. cerevisiae deletion strains, locus YOL147C, strain pex11, stronger effect = lower value 0.961 | S. cerevisiae deletion strains, locus YOR001W, strain rrp6, stronger effect = lower value 0.97 | S. cerevisiae deletion strains, locus YOR061W, strain CKA2, stronger effect = lower value 0.988 | S. cerevisiae deletion strains, locus YOR069W, strain VPS5, stronger effect = lower value 0.985 | S. cerevisiae deletion strains, locus YOR070C, strain gyp1, stronger effect = lower value 0.933 | S. cerevisiae deletion strains, locus YOR080W, strain dia2, stronger effect = lower value 1 | S. cerevisiae deletion strains, locus YOR136W, strain idh2, stronger effect = lower value 0.965 | S. cerevisiae deletion strains, locus YOR144C, strain elg1, stronger effect = lower value 0.955 | S. cerevisiae deletion strains, locus YOR184W, strain ser1, stronger effect = lower value 0.94 | S. cerevisiae deletion strains, locus YOR231W, strain MKK1, stronger effect = lower value 1.04 | S. cerevisiae deletion strains, locus YOR265W, strain rbl2, stronger effect = lower value 0.986 | S. cerevisiae deletion strains, locus YOR290C, strain snf2, stronger effect = lower value 0.89 | S. cerevisiae deletion strains, locus YOR316C, strain cot1, stronger effect = lower value 0.942 | S. cerevisiae deletion strains, locus YPL055C, strain LGE1, stronger effect = lower value 0.89 | S. cerevisiae deletion strains, locus YPL106C, strain sse1, stronger effect = lower value 0.927 | S. cerevisiae deletion strains, locus YPL240C, strain hsp82, stronger effect = lower value 0.977 | S. cerevisiae deletion strains, locus YPL241C, strain CIN2, stronger effect = lower value 0.996 | S. cerevisiae deletion strains, locus YPL256C, strain CLN2, stronger effect = lower value 1.05 | S. cerevisiae deletion strains, locus YPR119W, strain clb2, stronger effect = lower value 0.954 | S. cerevisiae deletion strains, locus YPR141C, strain kar3, stronger effect = lower value 0.957 | S. cerevisiae deletion strains, locus YPR163C, strain tif3, stronger effect = lower value 0.949 | S. cerevisiae deletion strains, locus YPR167C, strain met16, stronger effect = lower value 0.936 | S. cerevisiae deletion strains, strain wtn01, stronger effect = lower value 0.957 | S. cerevisiae strains, strain wild type, stronger effect = lower value 1
active: S. cerevisiae deletion strains, locus YLR320W, strain mms22, stronger effect = lower value 0.875 | S. cerevisiae deletion strains, locus YLR342W, strain FKS1, stronger effect = lower value 0.879 | S. cerevisiae deletion strains, locus YNL209W, strain ssb2, stronger effect = lower value 0.891 | S. cerevisiae deletion strains, locus YNL307C, strain MCK1, stronger effect = lower value 0.89 | S. cerevisiae deletion strains, locus YOL006C, strain TOP1, stronger effect = lower value 0.458 | S. cerevisiae deletion strains, locus YOR083W, strain WHI5, stronger effect = lower value 0.841 | S. cerevisiae deletion strains, locus YOR106W, strain vam3, stronger effect = lower value 0.803 | S. cerevisiae deletion strains, locus YOR270C, strain vph1, stronger effect = lower value 0.67 | S. cerevisiae deletion strains, locus YPL051W, strain arl3, stronger effect = lower value 0.831 | S. cerevisiae deletion strains, locus YPL078C, strain atp4, stronger effect = lower value 0.87
